Only some compounds are listed: those with a hit (about 2.6% of all), similar ones and a draw of the others.
Fam108B inh: Fam108B inhibition, counter-screen for RBBP9 inhibitors | recombinant Fam108B, FP-Rh probe fluorescence polarization | inhibition, % at 9.51 µM | actives 0.33% (n = 300,000) | AID 1947;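 active = inhibition above the screen mean inhibition plus 3 SD, computed separately per campaign, cut at about 18% in these data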;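 note: inhibitors lower polarization as less probe binds the enzyme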
SIAE primary: human SIAE inhibition, primary screen; inhibition, % at 9.66 µM; SIAE FP-Rh probe binding, fluorescence polarization; actives 0.69% (n = 370,000); Q9HAT2;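 active = inhibition above a cutoff: mean of compounds within the control limits plus 3 SD of those, cut at about 17% in these data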;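 note: 0% = plate median of compound wells and 100% = probe without SIAE protein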
PAD4 inh: inhibitors of human PAD4; recombinant PAD4, RCA probe fluorescence polarization; inhibition, % at 6.36 µM; actives 0.41% (n = 330,000); Q9UM07;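 active = percent inhibition above a cutoff equal to the mean of all tested compounds plus 3 SD, cut at about 15% in these data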;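 note: 0% = PAD4 with RCA probe and DMSO and 100% = probe without PAD4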
Target sequence (Q9UM07 whole entry, looked up): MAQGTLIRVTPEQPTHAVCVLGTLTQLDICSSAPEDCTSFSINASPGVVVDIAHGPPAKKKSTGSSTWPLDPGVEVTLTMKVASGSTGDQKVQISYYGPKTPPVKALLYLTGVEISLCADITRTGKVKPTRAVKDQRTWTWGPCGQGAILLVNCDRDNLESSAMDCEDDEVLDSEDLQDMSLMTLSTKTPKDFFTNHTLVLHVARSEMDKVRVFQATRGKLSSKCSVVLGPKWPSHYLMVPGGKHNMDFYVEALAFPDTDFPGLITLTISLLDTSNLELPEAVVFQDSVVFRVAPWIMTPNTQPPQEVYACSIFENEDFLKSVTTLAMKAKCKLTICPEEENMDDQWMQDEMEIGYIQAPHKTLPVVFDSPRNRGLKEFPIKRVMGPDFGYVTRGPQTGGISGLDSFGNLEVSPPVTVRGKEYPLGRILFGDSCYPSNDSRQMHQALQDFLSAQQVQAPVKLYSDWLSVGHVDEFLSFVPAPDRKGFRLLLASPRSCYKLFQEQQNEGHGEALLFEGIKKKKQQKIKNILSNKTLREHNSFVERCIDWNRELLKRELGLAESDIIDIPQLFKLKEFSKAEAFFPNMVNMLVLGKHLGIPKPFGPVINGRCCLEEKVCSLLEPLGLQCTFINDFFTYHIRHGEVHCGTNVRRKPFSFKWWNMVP
PME-1 primary: PME-1 (human) inhibition; AID 2130; Q9Y570; recombinant PME-1, FP-Rh probe fluorescence polarization; actives 0.53% (n = 320,000); inhibition, % at 5.9 µM;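 active = inhibition above the campaign mean of all compounds plus 3 SD, cut at about 26% in these data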;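 note: competitive labeling of PME-1 active site by serine hydrolase directed probe; 0% = PME-1 with DMSO and 100% = wells lacking PME-1 enzyme; inhibitors block probe labeling so polarization falls and inhibition rises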
TCR CD3 inh: inhibitors of human TCR-CD3 interaction; TAMRA-labeled TCR probe fluorescence, biochemical; inhibition, % at 9.4 µM; actives 0.37% (n = 360,000); AID 651800; in the data active = inhibition above about 19%;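 note: recombinant mutant TCR 2C K166C tagged with TAMRA read by polarization; 0% = receptor in buffer alone and 100% = receptor with positive control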
PRMT1 inh: inhibitors of human PRMT1; Q99873; recombinant PRMT1, activity-based probe fluorescence polarization; inhibition, % at 2.79 µM; actives 1.3% (n = 370,000); AID 652257;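 active = inhibition above about 21% made by adding two undisclosed values, limit read from the data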
PRMT1 inh conf: confirmation of human PRMT1 inhibitors | shares compounds with PRMT1 inh | recombinant His-PRMT1, activity-based probe fluorescence polarization | inhibition, % at 2.79 µM | actives 42% (n = 3,300);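 active = mean inhibition across replicates above the hit cutoff derived for the earlier primary screen, cut at about 22% in these data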
Numbers without * were called inactive; x = no result given.

SMILES	Fam108B inh	SIAE primary	PAD4 inh	PME-1 primary	TCR CD3 inh	PRMT1 inh	PRMT1 inh conf
O=C1/C(=C/c2ccc(O)c([N+](=O)[O-])c2)SC(=S)N1Cc1ccccc1	15	3	-7	11	1	-3	x
COc1ccc(Nc2nc(-c3cccs3)cs2)c(OC)c1	8	10	-11	14	-10	7	x
CCN(CC)C(=O)c1sc2nc(-c3cccs3)cc(-c3cccs3)c2c1N	-3	-15	-6	-3	5	57*	13
COC(=O)c1ccc(N2C(=O)CC(SCC(=O)Nc3ccc(OC)cc3)C2=O)cc1 (centres undefined)	9	2	1	-6	3	53*	49*
CC(=O)c1cc(NC(=O)c2ccc(C)cc2)c(=O)oc1C	2	2	1	-6	-2	33*	-6
c1ccc2c(C3=NNC(=NC4CC4)SC3)c[nH]c2c1	0	9	1	5	-2	38*	3
NC(=O)C1CCN(C2CC(=O)NC2=O)CC1 (centres undefined)	-2	-8	1	-1	-8	64*	-2
O=C(NNC(=O)c1cc2ccccc2cc1O)c1cccs1	6	0	3	13	17	3	x
CCOC(=O)[C@]12CCCC=C1N(Cc1ccc(OC)cc1)C(=O)[C@@H]2CC(=O)N1CCC(c2ccccc2)CC1	x	-5	x	x	x	2	x
O=C(Nc1ccc(F)cc1)NC1CCN(Cc2nnnn2Cc2ccco2)CC1	3	-1	0	2	-6	29*	11
O=C(O)Cn1cc(C(=S)N2CCCCC2)c2ccccc21	3	-1	-2	-7	-2	25*	5
O=C(CCSc1ccc(Br)cc1)c1ccc(O)cc1	-3	-11	3	-3	-5	31*	16
O=C(O)Cc1c[nH]c2ccc(O)cc12	-1	7	-3	1	5	27*	1
CCOC(=O)c1c(NS(=O)(=O)c2ccc(Br)cc2)sc2c1CCC2	7	-2	-1	13	4	27*	13
O=C(O)C1Nc2c(Cl)cc(Cl)c(Cl)c2C2C=CCC12 (centres undefined)	15	10	-5	18	8	21	x
Cc1cccc(NC(=O)Nc2nc3ncccn3c2-c2ccccc2)c1	x	-2	x	x	x	-1	x
O=C(NC(=S)NC1CCSC1=O)c1cccs1 (centres undefined)	2	2	1	3	6	36*	10
O=C(O)c1ccc(CN2C(=O)CSC2=S)cc1	-6	-32	-142	-54	-41	29*	5
Cc1cc(C)nc(SCC(=O)c2cc3ccccc3oc2=O)n1	3	5	4	2	5	25*	8
CCOC(=O)[C@@]12CN(C(=O)OC(C)(C)C)CC=C1N(Cc1ccc(OC)cc1)C(=O)[C@H]2CC(=O)N1CCC(c2ccccc2)CC1	x	-1	x	x	x	1	x
O=C(NNc1nc(-c2ccccc2)cs1)c1ccccc1	1	1	2	-6	5	3	x
O=C(CSc1nnc(-c2cccnc2)n1C1CCCCC1)NC1CCCCCC1	x	8	x	x	x	-6	x
Cc1ccc(NC(=O)c2cccc(C(=O)Nc3ccc(C)cc3C(=O)O)c2)c(C(=O)O)c1	-5	-13	-1	2	-4	3	x
O=c1oc2ccccc2cc1-c1nc2c(s1)CCc1ccccc1-2	1	6	-9	-4	4	2	x
COc1ccc(OC)c(S(=O)(=O)N2CCC(c3cn4ccccc4n3)CC2)c1	x	1	x	x	x	0	x
Cc1ccc(CNC(=O)c2ccc(S(=O)(=O)N3CCCC3)cc2)cc1	x	-3	x	x	5	2	x
O=C(CSc1nnc(-c2ccccc2)n1-c1ccccc1)NN=Cc1ccc(-c2ccccc2)cc1	x	-8	x	x	x	0	x
